A short description of experiment [1]: SU-DIPG-XXV glioma cell viability, MIPE5.0 library, qHTS (AID 1347068; cut-off not given, nearly all actives have IC50 up to about 30 µM;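 as to IC50: cells exposed to compound for 48 hours before viability readout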). A general note: qHTS replaces the single test concentration by a dilution series.
A short description of experiment [2]: sensitizers of A549 cells to miR-34 induction, primary screen, imaging, A549 dox-inducible miR-34, nuclei and caspase counts (AID 1347080;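 active = compounds whose cell count with miR-34 switched on is under 0.7 times the count with it off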). Particulars: A549 miR-34 inducible, Hoechst nuclei count, 48 h.
Experiment [3] in a line: survival rescue of mitochondrial mutant cells in low glucose, primary screen, MELAS cybrids, Rieske KO mouse fibroblasts, CellTiter-Glo (AID 1508586;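 active = mean z-score across replicates of 1.96 or higher in either the MELAS or the Rieske mutant cell line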;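 also: z relative to plate mean and SD of compound and empty wells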). Background: In ATP-based viability assays light output follows the ATP content of the culture.
A short description of experiment [4]: growth inhibition of DIPG glioma cells, dose response, cell-based, SU-DIPG-XIII, MIPE4.0, CellTiter-Glo, qHTS (AID 1347061; cut-off not given, nearly all actives have AC50 up to about 37 µM;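 also: cells exposed to compound for 48 hours before readout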). Particulars: SU-DIPG-XIII viability, CellTiter-Glo ATP luminescence.
Experiment [5] is described as follows: growth inhibition of DIPG glioma cells, dose response, cell-based, JHH-DIPG-1, MIPE4.0, CellTiter-Glo, qHTS (AID 1347062; cut-off not given, nearly all actives have AC50 up to about 27 µM;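 as to AC50: cells exposed to compound for two days before readout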). Particulars: JHH-DIPG-1 viability, CellTiter-Glo ATP luminescence.
Experiment [6] in a line: growth inhibition of DIPG glioma cells, dose response, cell-based, SU-DIPG-IV, MIPE4.0, CellTiter-Glo, qHTS (AID 1347063; cut-off not given, nearly all actives have AC50 up to about 30 µM;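 also: compound exposure lasted 48 hours before the viability readout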). Particulars: SU-DIPG-IV viability, CellTiter-Glo ATP luminescence.
Experiment [7] in a line: growth inhibition of DIPG glioma cells, dose response, cell-based, SU-DIPG-XIII, MIPE5.0, CellTiter-Glo, qHTS (AID 1347064; cut-off not given, nearly all actives have AC50 up to about 23 µM;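 as to AC50: cells exposed to compound for 48 hours before the viability read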). Particulars: SU-DIPG-XIII viability, CellTiter-Glo ATP luminescence.
Experiment [8] in a line: viability loss in pontine glioma line – cell-based, SU-DIPG-XXV, MIPE5.0, CellTiter-Glo, qHTS, dose response (AID 1347065; cut-off not given, nearly all actives have AC50 up to about 26 µM;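 also: cells exposed to compound for 48 hours before ATP readout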). Particulars: CellTiter-Glo ATP luminescence.
Experiment [9] in a line: SU-DIPG-VI glioma cell viability, MIPE4.0 library, CellTiter-Glo luminescence, qHTS (AID 1347066; cut-off not given, nearly all actives have AC50 up to about 30 µM;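 also: cells exposed to compound for 48 hours before readout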). Particulars: CellTiter-Glo ATP luminescence.
A short description of experiment [10]: JHH-DIPG-1 glioma cell viability, MIPE5.0 library, CellTiter-Glo luminescence, qHTS (AID 1347067; cut-off not given, nearly all actives have AC50 up to about 26 µM;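 also: cells exposed to compound for 48 hours before readout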). Particulars: JHH-DIPG-1 glioma viability, CellTiter-Glo ATP luminescence.
Experiment [11] in a line: modifiers of HSF1 nuclear foci, imaging, Selleck Cancer Library (AID 1347162; in the data active = plate-normalised HSF1 focus index below about 0.46). Particulars: human cells, at 10 µM; SSMD: measured here: HSF1 foci SSMD mean; cell count: measured here: cell number; plate-normalised HSF1 focus index: stronger effect = lower value.
Experiment [12] is described as follows: ovarian cancer cell viability with rucaparib, profiling panel, oncology-focused library, rucaparib conditional (AID 1508598). Particulars: patient-derived ovarian cancer cells, CellTiter-Glo viability, 144 h, stronger effect = lower value.

Results filed as inconclusive are left out. Activity calls are given as the source filed them.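 The calls were made as follows, unless noted: active = normalized viability below 100% at a tested concentration; inactive = the rest.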

Turning to `COc1cc(OC)c2c(=O)[nH]c(-c3cc(C)c(OCCO)c(C)c3)nc2c1`, in experiment [1], the result was inactive. Moreover, the fold change in [2] (stronger effect = lower value, cell number ratio, induced over uninduced) is 0.96 (inactive); in experiment [2] (measured here: relative caspase fold change +Dox/-Dox) it was 0.714. For the same compound, the cell count turned out to be 7650 in [2] (measured here: total cells with miR-34 induction, stronger effect = lower value) and 7970 in experiment [2] (measured here: total cells without miR-34 induction). Further, the z-score in experiment [3] (MELAS cybrid survival, CellTiter-Glo 48 h, stronger effect = higher value) is -0.573 (inactive); in experiment [3] (Rieske KO mouse fibroblast survival, CellTiter-Glo 72 h), -1.26.

The AC50 is the midpoint of the concentration-response curve, whichever way the signal moves. On to `O=C(CC12CC3CC(CC(C3)C1)C2)Nc1cccc2nc(NCCNCCO)ccc12`, for which the AC50 in [4] is 14.8 µM (active); in experiment [5], 20.9 µM (active); in experiment [6], 10.5 µM (active). Further, in experiment [7], the compound was called inactive.

Usually IC50 stands for the point on the concentration scale where inhibition reaches its midpoint. As for `c1cc(-c2cnn3cc(-c4ccc(OCCN5CCCCC5)cc4)cnc23)ccn1`, the AC50 in [4] is 23.5 µM (active); in experiment [5] it was 10.5 µM (active); in experiment [6], 10.5 µM (active); in experiment [7] it was 13.2 µM (active); in experiment [8], 11.8 µM (active); in experiment [9], 23.5 µM (active). Further, the AC50 in [10] is 14.8 µM (active). Besides, in [1], the IC50 was 11.8 µM (active).

For `O=C(NCc1ccncc1)C12C[C@H]3C[C@@H](C1)CC(c1ccc(Cl)cc1)(C3)C2`, the concentration at half-maximal activity (AC50) in experiment [4] was 14.8 µM (active).

Turning to `CCNc1cc(NC2CCC(O)CC2)nc(Nc2ccc3c(ccn3Cc3ccccc3)c2)n1` (stereo not drawn), the call in [4] was inactive. For the same compound, the half-maximal activity concentration (AC50) in experiment [5] is 26.4 µM (active); in experiment [6], 18.7 µM (active); in experiment [7], 23.5 µM (active); in [8] it was 16.6 µM (active); in experiment [10], 23.5 µM (active).

As for `CNC(=O)[C@@H](NC(=O)[C@H](CC(C)C)[C@H](O)C(=O)NO)C(C)(C)C`, the compound was called inactive in experiment [1]. In addition, in experiment [11], the SSMD came out at 3.3, the cell count worked out at 6770 and the plate-normalised HSF1 focus index was 1.2 (inactive).

Broadly, the viability is a read-out of living cells in per cent, often relative to untreated cells. On to `CCOc1cc2ncc(C#N)c(Nc3ccc(F)c(Cl)c3)c2cc1NC(=O)/C=C/CN(C)C`, for which the result in [4] was inactive. The AC50 in [5] is 7.43 µM (active); in experiment [6], 0.833 µM (active); in [7], 5.9 µM (active); in [8], 0.934 µM (active); in experiment [10], 9.34 µM (active). In addition, the SSMD in experiment [11] came out at 3.17. The cell count in experiment [11] stood at 7120. Further, in experiment [11], the plate-normalised HSF1 focus index is 1.19 (inactive). Also, the viability in [12] (at 0.000305 µM, OCI-C5x cells, with rucaparib 10 µM, 100% = cells with rucaparib alone) was 117% (inactive); in experiment [12] (at 0.000305 µM, OCI-C5x cells, without rucaparib), 129% (inactive); in [12] (at 0.000305 µM, OCI-P5x cells, with rucaparib 20 µM, 100% = cells with rucaparib alone), 106% (inactive); in experiment [12] (at 0.000305 µM, OCI-P5x cells, without rucaparib), 117% (inactive); in [12] (at 0.00122 µM, OCI-C5x cells, with rucaparib 10 µM, 100% = cells with rucaparib alone) it was 115% (inactive); in experiment [12] (at 0.00122 µM, OCI-C5x cells, without rucaparib), 115% (inactive). Moreover, the viability in [12] (at 0.00122 µM, OCI-P5x cells, with rucaparib 20 µM, 100% = cells with rucaparib alone) is 105% (inactive); in experiment [12] (at 0.00122 µM, OCI-P5x cells, without rucaparib), 119% (inactive); in experiment [12] (at 0.00488 µM, OCI-C5x cells, with rucaparib 10 µM, 100% = cells with rucaparib alone), 105% (inactive); in [12] (at 0.00488 µM, OCI-C5x cells, without rucaparib), 126% (inactive); in experiment [12] (at 0.00488 µM, OCI-P5x cells, with rucaparib 20 µM, 100% = cells with rucaparib alone), 112% (inactive); in [12] (at 0.00488 µM, OCI-P5x cells, without rucaparib), 121% (inactive). For the same compound, the viability in experiment [12] (at 0.0195 µM, OCI-C5x cells, with rucaparib 10 µM, 100% = cells with rucaparib alone) was 104% (inactive); in experiment [12] (at 0.0195 µM, OCI-C5x cells, without rucaparib), 122% (inactive); in [12] (at 0.0195 µM, OCI-P5x cells, with rucaparib 20 µM, 100% = cells with rucaparib alone) it was 67.4% (active); in experiment [12] (at 0.0195 µM, OCI-P5x cells, without rucaparib), 81.4% (active); in [12] (at 0.0781 µM, OCI-C5x cells, with rucaparib 10 µM, 100% = cells with rucaparib alone) it was 89.4% (active); in experiment [12] (at 0.0781 µM, OCI-C5x cells, without rucaparib), 103% (inactive). Moreover, the viability is 104% (inactive) in [12] (at 0.0781 µM, OCI-P5x cells, with rucaparib 20 µM, 100% = cells with rucaparib alone); 117% (inactive) in experiment [12] (at 0.0781 µM, OCI-P5x cells, without rucaparib); 33.8% (active) in experiment [12] (at 0.313 µM, OCI-C5x cells, with rucaparib 10 µM, 100% = cells with rucaparib alone); 83.6% (active) in experiment [12] (at 0.313 µM, OCI-C5x cells, without rucaparib); 87.8% (active) in [12] (at 0.313 µM, OCI-P5x cells, with rucaparib 20 µM, 100% = cells with rucaparib alone); 103% (inactive) in experiment [12] (at 0.313 µM, OCI-P5x cells, without rucaparib). Besides, the viability in experiment [12] (at 1.25 µM, OCI-C5x cells, with rucaparib 10 µM, 100% = cells with rucaparib alone) was 17.6% (active); in experiment [12] (at 1.25 µM, OCI-C5x cells, without rucaparib), 47.6% (active); in experiment [12] (at 1.25 µM, OCI-P5x cells, with rucaparib 20 µM, 100% = cells with rucaparib alone), 66.1% (active); in experiment [12] (at 1.25 µM, OCI-P5x cells, without rucaparib) it was 91.8% (active); in experiment [12] (at 5 µM, OCI-C5x cells, with rucaparib 10 µM, 100% = cells with rucaparib alone) it was 1.66% (active); in experiment [12] (at 5 µM, OCI-C5x cells, without rucaparib) it was 3.35% (active). Besides, the viability in experiment [12] (at 5 µM, OCI-P5x cells, with rucaparib 20 µM, 100% = cells with rucaparib alone) is 1.19% (active); in experiment [12] (at 5 µM, OCI-P5x cells, without rucaparib), 1.58% (active).

With `COc1ccc(Cc2ccc(NC(N)=O)cc2)cc1-c1cccc(Cl)c1`, the outcome in [4], in [5], in [6], in [7], in experiment [8] and in experiment [9] was inactive. Moreover, in experiment [10], the compound was classed as inactive.

(Values after PubChem BioAssay.)
